Source: PubChem
Rab9 promoter act: activators of Rab9 promoter; Huh7 Rab9 promoter-luciferase reporter, luminescence, 24 h; Potency, µM (highest dose often 9.22 µM), without a hit: at the highest dose activation, negative = inhibition, most hits filed as activators; 320,000 tested, 2.8% active; AID 485297; further: % of control where 0% means no effect; nearly all actives have a fitted effect of over 60% in size
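Cell-based reporter: Huh7 stable for Rab9 promoter-driven luciferase, plated in reduced-serum medium with 10% FBS at 1500 cells/well, compound-treated 24 h at 37 °C, luminescence read after 10 min reagent.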
NPC1 prom act: NPC1 promoter activation. Potency, µM (titrated, usually from 9.22 µM), without a hit: at the top dose activation, usual class: activators. 320,000 tested, 2.4% active. AID 485313. Huh7 NPC1 promoter luciferase reporter, 24 h; further: % of control where 0% means no effect; nearly all actives have a fitted effect of over 60% in size
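Luciferase expression driven by the NPC1 promoter was measured in stably transfected Huh7 cells after a 24 h compound incubation, using a luciferase reagent and a luminescence read.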
ELG1 genotox: induces genotoxicity in HEK293T cells with luciferase-tagged ELG1; HEK293T ELG1-luciferase reporter, luminescence, 16 h; Potency, µM (doses to about 46 µM), inactives show top-dose activity change, positive = activation, actives largely listed as activators; 330,000 tested, 1.3% active; further: % of control where 0% means no effect; nearly all actives have a fitted effect of over 60% in size
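Screening used a luciferase reporter fused to human ELG1 in HEK293T cells. Luminescence was read on a CCD plate imager after 16 hr exposure and 30 min ONE-Glo incubation.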
FLuc modulator: firefly luciferase modulation, counter-screen for miR-21 project; purified FLuc, Km substrates, luminescence inhibition; AID 588342; P08659; Potency, µM (doses to about 57.5 µM), for inactives: at the top dose activity change, negative = inhibition, most hits filed as inhibitors; 360,000 tested, 6.9% active;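 further: plate controls were vehicle for no effect and reference inhibitor for full effect; nearly all actives have a fitted effect of over 55% in size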
Target sequence (P08659 whole entry, looked up): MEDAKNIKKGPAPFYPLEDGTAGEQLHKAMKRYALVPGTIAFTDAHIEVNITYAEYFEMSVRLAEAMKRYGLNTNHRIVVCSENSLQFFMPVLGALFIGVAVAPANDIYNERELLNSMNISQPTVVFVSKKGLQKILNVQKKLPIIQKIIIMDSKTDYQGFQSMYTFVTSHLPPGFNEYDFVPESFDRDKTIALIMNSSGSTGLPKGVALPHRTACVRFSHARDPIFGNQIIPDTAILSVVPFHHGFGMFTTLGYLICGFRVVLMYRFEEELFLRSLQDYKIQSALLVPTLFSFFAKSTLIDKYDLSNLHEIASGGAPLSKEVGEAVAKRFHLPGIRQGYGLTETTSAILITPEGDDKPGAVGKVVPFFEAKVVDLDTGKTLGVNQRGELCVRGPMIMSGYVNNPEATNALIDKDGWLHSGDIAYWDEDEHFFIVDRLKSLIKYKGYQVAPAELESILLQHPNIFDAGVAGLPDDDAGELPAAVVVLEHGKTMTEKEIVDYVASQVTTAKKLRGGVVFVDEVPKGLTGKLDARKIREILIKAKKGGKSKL
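Biochemical qHTS of compounds, final roughly 60 µM downward over six points, against 10 nM purified firefly luciferase using Km concentrations of substrates (10 uM D-luciferin, 10 uM ATP) in Tris acetate pH 7.5 buffer; luminescence output.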
SMN2 splice up: increases expression of the SMN2 splice variant; HEK293 SMN2-luciferase splicing reporter, luminescence, 30-36 h; Potency, µM (series often up to 46.1 µM), inactives show at the top dose activity change, positive = activation, actives largely listed as activators; 210,000 tested, 2.8% active; AID 1458; further: % of control where 0% means no effect; nearly all actives have a fitted effect of over 55% in size
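HEK293 cells carry an SMN2 minigene-luciferase reporter in which exon 7 inclusion puts luciferase in frame. Cells were seeded at 2000 cells/well, attached for 10-12 hours, then exposed to compounds for 30-36 hours at 37C before ONE-Glo luminescence.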
p53 reactivation: re-activators of mutant p53. H1299 p53-A138V BP100-luciferase reporter, luminescence, 24 h. AID 504706. Potency, µM (top dose mostly 92.2 µM), for inactives: top-dose activity change, positive = activation, usual class: activators. 320,000 tested, 0.063% active; further: % of control where 0% means no effect; nearly all actives have a fitted effect of over 45% in size
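p53-null H1299 cells stably carrying temperature-sensitive p53-A138V and a BP100-luciferase reporter were pinned with compounds (4-point, 1:5 series) and held 24 hrs at 37 deg C. Luminescence was read 10 min after detection reagent.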
* marks the source's active call; other numbers are inactive results; [ ] = another dose, or the depositor's remark. In the library only some 7.3% were active in any assay of this set; here they are far more common. The call rests on the fitted dose curve; in most records, active means well fitted curve in the direction sought with a large enough effect; inconclusive means small, poorly fitted or top-dose-only effect, or another doubt; inactive means no such curve, though single readings can be large; an effect the other way counts as inactive or inconclusive. Potency means the concentration at half of the fitted maximal effect.

Results for CC(C)(C)C(=O)Cn1ncc(N2CCOCC2)c(Br)c1=O ?
Rab9 promoter act: 26.1%; NPC1 prom act: 6.9%; ELG1 genotox: 8.8%; FLuc modulator: -2.4%; SMN2 splice up: 7.0%; p53 reactivation: 16.1%

Results for COC(=O)c1c(NC(=O)c2ccc(OC)cc2OC)sc2c1CCCCC2 ?
FLuc modulator: 6.01µM*; SMN2 splice up: 9.4%

What do the screens show for `O=C(Nc1ccccc1F)C(=O)c1cn(CC(=O)N2CCCCC2)c2ccccc12`?
Rab9 promoter act: 29.6%; NPC1 prom act: 13.5%; ELG1 genotox: -1.7%; FLuc modulator: 5.36µM*; SMN2 splice up: inconclusive; p53 reactivation: 0.4%

How did Cc1ccc(C(CC(=O)Nc2ccc(C)cc2C)N2Cc3ccccc3C2=O)cc1 (stereo unspecified) do in these assays?
FLuc modulator: -11.3%

What do the screens show for `O=c1c(=Nc2ccccc2O)c(=O)c2ccccc12`?
Rab9 promoter act: 3.55µM*; NPC1 prom act: inconclusive; ELG1 genotox: inconclusive; FLuc modulator: -18.7%; SMN2 splice up: 11.2µM*; p53 reactivation: 11.3%

Results for C=CCNC(=O)c1ccc2nc(-c3ccccc3)c(-c3ccccc3)nc2c1 ?
Rab9 promoter act: -5.0%; NPC1 prom act: -4.3%; ELG1 genotox: -5.9%; FLuc modulator: -1.4%; SMN2 splice up: -9.2%; p53 reactivation: -6.2%

Results for Cc1cccc(NC(=O)CCc2c(C)nn(-c3ccc(N4CCOCC4)nn3)c2C)c1 ?
Rab9 promoter act: 25.7%; NPC1 prom act: 28.3%; ELG1 genotox: 6.4%; FLuc modulator: 15.1µM*; p53 reactivation: 9.2%

What do the screens show for `O=C(CCn1c(=O)c2sccc2n(CC(=O)Nc2ccccc2)c1=O)NCc1ccccc1Cl`?
FLuc modulator: 3.4%; SMN2 splice up: -6.3%

How did O=C(/C=C/C=C/c1ccccc1)c1ccco1 do in these assays?
Rab9 promoter act: 24.5%; NPC1 prom act: inconclusive; ELG1 genotox: 15.3%; FLuc modulator: 3.01µM*; p53 reactivation: 22.4µM*

How did O=S(=O)(CCSc1nc2ccccc2o1)c1nc2ccccc2s1 do in these assays?
Rab9 promoter act: -7.6%; NPC1 prom act: -0.7%; ELG1 genotox: -2.2%; FLuc modulator: -0.3%; SMN2 splice up: 17.8µM*; p53 reactivation: -25.8%

Results for CC(C)(C)c1ccc(NC(=O)C(=O)C2C(=O)Nc3ccccc32)cc1 (stereo unspecified) ?
Rab9 promoter act: 20.9%; NPC1 prom act: 14.7%; ELG1 genotox: 0.2%; FLuc modulator: 12µM*; SMN2 splice up: 2.4%; p53 reactivation: 2.2%

Results for CCOc1ccc2nc(N3CCC(C(=O)N4CCN(c5ncccn5)CC4)CC3)sc2c1 ?
Rab9 promoter act: 17.4%; NPC1 prom act: inconclusive; ELG1 genotox: -0.5%; FLuc modulator: 12µM*; p53 reactivation: 14.4%

Results for O=C(CN1CCN(c2ccccn2)CC1)Nc1ccc2ccccc2c1 ?
Rab9 promoter act: 20.6%; NPC1 prom act: 10.5%; ELG1 genotox: inconclusive; FLuc modulator: 16.9µM*; SMN2 splice up: -22.2%; p53 reactivation: inconclusive

What do the screens show for `CC(C)Oc1ccc(Br)cc1C(=O)N/N=C/c1c[nH]c2ccccc12`?
Rab9 promoter act: 2.1%; NPC1 prom act: -5.2%; ELG1 genotox: -6.3%; FLuc modulator: -21.0%; p53 reactivation: -5.9%

Results for O=C(NC(Cc1ccccc1)C(=O)NCCc1ccccn1)c1ccccc1 (stereo unspecified) ?
Rab9 promoter act: 4.4%; NPC1 prom act: -4.4%; ELG1 genotox: 3.0%; FLuc modulator: 0.0%; p53 reactivation: 1.7%

How did Nc1nnc(-c2cc3ccccc3oc2=O)s1 do in these assays?
Rab9 promoter act: 1.58µM*; NPC1 prom act: inconclusive; ELG1 genotox: inconclusive; FLuc modulator: inconclusive; SMN2 splice up: 17.8µM*; p53 reactivation: 7.9%

How did CCC(=O)N1c2ccccc2CC1C(=O)NCCN1CCN(c2cccc(C(F)(F)F)c2)CC1 (stereo unspecified) do in these assays?
FLuc modulator: 0.3%

How did C/C(=N\Nc1nc(N2CCOCC2)nc(N2CCOCC2)n1)c1cccs1 do in these assays?
Rab9 promoter act: -7.8%; NPC1 prom act: -0.2%; ELG1 genotox: -2.1%; FLuc modulator: 2.4%; SMN2 splice up: -3.1%; p53 reactivation: -3.4%

Results for CC1CCc2nc(NC(=O)Nc3ccc4c(c3)OCO4)sc2C1 (stereo unspecified) ?
Rab9 promoter act: 2.51µM*; NPC1 prom act: 3.16µM*; ELG1 genotox: inconclusive; FLuc modulator: 1.35µM*; p53 reactivation: inconclusive

What do the screens show for `O=C(NNC1=Nc2cccc3cccc1c23)c1ccccc1Br`?
Rab9 promoter act: -0.1%; NPC1 prom act: 0.4%; ELG1 genotox: 4.2%; FLuc modulator: -0.8%; SMN2 splice up: -22.8%[1.84 µM]; p53 reactivation: -1.4%

How did COc1ccc(CCNC(=O)c2ccc(Cl)cc2Cl)cc1 do in these assays?
Rab9 promoter act: -2.1%; NPC1 prom act: 0.5%; ELG1 genotox: -3.2%; FLuc modulator: 16.9µM*; SMN2 splice up: -16.7%; p53 reactivation: 3.4%

How did COc1ccc2ncc3c(-c4ccc(C)c(C)c4)nn(CC(=O)Nc4ccccc4)c3c2c1 do in these assays?
FLuc modulator: -2.8%

How did COc1ccc(C(CNC(=O)c2cccc(NS(=O)(=O)c3ccc(Br)cc3)c2)N(C)C)cc1 (stereo unspecified) do in these assays?
Rab9 promoter act: -5.8%; NPC1 prom act: -1.8%; ELG1 genotox: -1.1%; FLuc modulator: 3.0%; p53 reactivation: 1.4%

What do the screens show for `COC(=O)COc1ccc2c(-c3ccc(OC)cc3)cc(=O)oc2c1`?
Rab9 promoter act: -3.0%; NPC1 prom act: -0.7%; ELG1 genotox: 0.9%; FLuc modulator: inconclusive; SMN2 splice up: -10.5%; p53 reactivation: -0.2%

Results for O=C(/C=C/Nc1cccc(F)c1)c1ccco1 ?
Rab9 promoter act: 2.51µM*; NPC1 prom act: inconclusive; ELG1 genotox: 3.16µM*; FLuc modulator: 2.13µM*; SMN2 splice up: 12.6µM*; p53 reactivation: inconclusive

What do the screens show for `CC(=O)Oc1ccc2c(=O)c(Oc3ccccc3[N+](=O)[O-])coc2c1`?
Rab9 promoter act: -1.3%; NPC1 prom act: -1.1%; ELG1 genotox: -1.5%; FLuc modulator: -8.1%; SMN2 splice up: 11.2%; p53 reactivation: 2.3%

How did Cn1cc(Cl)c(C(=O)Nc2nc3ccc(Cl)cc3s2)n1 do in these assays?
Rab9 promoter act: 1.41µM*; NPC1 prom act: 2.82µM*; ELG1 genotox: inconclusive; FLuc modulator: 3.38µM*; SMN2 splice up: 22.4µM*; p53 reactivation: inconclusive

What do the screens show for `O=S(=O)(NC1C2CC3CC(C2)CC1C3)c1ccc(F)cc1` (stereo unspecified)?
Rab9 promoter act: -1.5%; NPC1 prom act: 0.4%; ELG1 genotox: 1.1%; FLuc modulator: 2.5%; p53 reactivation: 13.5%

Results for Clc1ccc(-c2nc3cc(CN4CCCCC4)ccc3o2)cc1 ?
Rab9 promoter act: 2.82µM*; NPC1 prom act: 1.78µM*; ELG1 genotox: inconclusive; FLuc modulator: 10.7µM*; p53 reactivation: 11.4%
